Measurements published in PubChem BioAssay (EPA / NIEHS).
“And” between values parts separate entries of the source, which are not always exact repeats. Equal entries are not always repeated. Some structures have more than one record in an assay (separate samples or runs), and their calls can disagree. The source made the active and inactive calls. The calls were made as follows: active = hit-call score of the fitted dose curve at least 0.9, where 1 is the maximum; inactive = score below 0.9.

Test: BSK_3C_Proliferation: Cell Proliferation Assessment in the BioMAP Diversity Plus: 3C Assay (AID 2283006);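 as to AC50: potency may reflect either rise or fall in cell number versus DMSO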
Settings: primary human endothelial cells (HUVEC)
Method: BSK_3C is a cell-based, multiplexed-readout assay that uses umbilical vein endothelium, a human vascular primary cell, with measurements taken at 24 hours after chemical dosing in a 96-well plate.BSK_3C_Proliferation is an assay component measured in the BSK_3C assay. It measures 0.1% sulforhodamine related to cell proliferation using Sulforhodamine staining technology.Data from the assay component BSK_3C_Proliferation was analyzed into 1 assay endpoint. This assay endpoint, BSK_3C_Proliferation, was analyzed with bidirectional fitting relative to DMSO as the negative control and baseline of activity. Using a type of viability reporter, measures of total protein for gain or loss-of-signal activity can be used to understand the viability at the cellular-level. Furthermore, this assay endpoint can be referred to as a secondary readout, because this assay has produced multiple assay endpoints where this one serves a viability function. To generalize the intended target to other relatable targets, this assay endpoint is annotated to the cell cycle intended target family, where the subfamily is proliferation.
The levels of cell surface (or secreted, indicated by the prefix "s") biomarker endpoints were measured by ELISA. Overt cytotoxicity to cells in confluent adherent cultures (all systems other than the BT system) was assessed by measuring total protein levels using sulforhodamine B (SRB) staining in parallel cultures at the time of biomarker measurements, indicated as SRB endpoints. For proliferation assays for adherent cell types, individual cell types are cultured at sub-confluence and relative cell numbers quantified by SRB staining at time points optimized for each system (48 h: 3C and CASM3C systems; 72 h: BT and HDF3CGF systems; 96 h: SAg system). SRB was performed by staining cells with 0.1% SRB after fixation with 10% TCA and reading wells at 560 nm.Viability and proliferation of PBMC (T cells) was quantified by Alamar Blue reduction for the SAg and BT systems. For PBMC viability (referred to as PBMC Cytotoxicity within the assay endpoint names), cells were plated (75,000/well in a 96-well plate) and then chemical samples added for 1 h before addition of activators, SEB and TSST-1 (20 ng/mL final concentration each). Cells were incubated for 90 h. Then, Alamar Blue (20 uL/well) (Invitrogen, Cat DAL1100) was added for 6 h, and the plates were read with a fluorescence microplate reader at 546/580 nm (excitation/emission). For PBMC proliferation, cells were plated and activated as above but incubated for only 16 h prior to addition of Alamar Blue. Plates were read after 6 h.
With `CCCCC(CC)COP(=O)(O)OCC(CC)CCCC` (stereo not given) the AC50 was 36 µM (active). In the case of `CCCCOCCOCCOC(=O)CCCCC(=O)OCCOCCOCCCC`, the outcome is reported as “inactive”. For `FC(F)(F)C(F)(F)C(F)(F)C(F)(F)C(F)(F)C(F)(F)C(F)(F)I`, the outcome was “inactive”. With `FC(F)(F)C(F)(F)C(F)(F)N(C(F)(F)C(F)(F)C(F)(F)F)C(F)(F)C(F)(F)C(F)(F)F` the outcome was “inactive”. For `OCC(F)(F)C(F)(F)C(F)(F)F`, the outcome was “inactive”. With `O[Si](c1ccccc1)(c1ccccc1)c1ccccc1` the AC50 was 24.4 µM (active). With `OCCCC(F)(F)C(F)(F)C(F)(F)F` the outcome was “inactive”. In the case of `FC(F)(F)C(F)(F)C(F)(F)CI`, the outcome is reported as “inactive”. For `CCCCCCOC(=O)c1ccccc1O`, the AC50 was 35.3 µM (active) and 40.9 µM (active). For `O=C(O)C(F)(F)C(F)(F)OC(F)(F)F`, the outcome was “inactive”. For `CS(C)(=O)=O`, the outcome was “inactive”. In the case of `Nc1ccc([N+](=O)[O-])cc1O`, the outcome is reported as “inactive”. With `O=C(O)C(F)(F)C(F)(F)C(F)F` the outcome was “inactive”. In the case of `FC(F)(F)C(F)(F)CNCC(F)(F)C(F)(F)F`, the outcome is reported as “inactive”. In the case of `C=CC(F)(F)C(F)(F)C(F)(F)C(F)(F)C(F)(F)C(F)(F)C(F)(F)C(F)(F)F`, the outcome is reported as “inactive”. In the case of `CO[Si](OC)(c1ccccc1)c1ccccc1`, the AC50 is reported as 37 µM (active). With `Cc1ccc(S(=O)(=O)OCC(F)(F)C(F)(F)C(F)(F)C(F)(F)C(F)(F)C(F)F)cc1` the outcome was “inactive” and the AC50 was 30 µM (active). In the case of `CCCCCCCCC(F)(F)C(F)(F)C(F)(F)C(F)(F)C(F)(F)C(F)(F)F`, the outcome is reported as “inactive”. For `O=C(O)C(F)(F)C(F)(F)F`, the outcome was “inactive”. With `FC(F)(I)C(F)(F)C(F)(F)C(F)(F)I` the AC50 was 49.8 µM (active) and 52.8 µM (active) and 49.4 µM (active). For `O=C(O)C(F)(F)C(F)(F)C(F)(F)C(F)(F)C(F)(F)C(F)(F)C(F)(F)C(F)(F)Cl`, the AC50 was 53.2 µM (active) and 48.1 µM (active). With `CCCCNc1ccccc1` the outcome was “inactive”. In the case of `FC(F)(F)C(F)(F)C(F)(F)C(F)(F)C(F)(F)C(F)(F)C(F)(F)Br`, the outcome is reported as “inactive”. With `C=CC(F)(F)C(F)(F)C(F)(F)C(F)(F)C(F)(F)C(F)(F)C(F)(F)C(F)(F)C=C` the outcome was “inactive”. With `CC(CCl)OP(=O)(OC(C)CCl)OC(C)CCl` (stereo not given) the outcome was “inactive”. With `C=C(C)C(=O)OCCC(F)(F)C(F)(F)C(F)(F)C(F)(F)C(F)(C(F)(F)F)C(F)(F)F` the outcome was “inactive”. With `C=C(C)C(=O)OCC(F)(F)C(F)(F)C(F)(F)F` the outcome was “inactive”. With `FC(F)(F)C(F)(F)C(F)(F)C(F)(F)C(F)(F)CCI` the AC50 was 30 µM (active) and the outcome was “inactive”. For `OCC(F)(F)C(F)(F)C(F)(F)C(F)(F)C(F)(F)C(F)(F)F`, the AC50 was 52.3 µM (active) and 30 µM (active). For `CCCCCCCOC(=O)c1ccccc1C(=O)OCCCCCCC`, the outcome was “inactive”. For `O=S(=O)(OCC(F)F)C(F)(F)F`, the outcome was “inactive”. With `CCc1ccc(C(c2ccc(CC)cc2)C(Cl)Cl)cc1` the AC50 was 13.1 µM (active). In the case of `O=C(O)C=C(C(F)(F)F)C(F)(F)F`, the AC50 is reported as 27 µM (active) and the outcome is reported as “inactive”. With `O=C(O)C(F)(F)C(F)(F)C(F)(F)C(F)(F)C(F)(F)C(F)(F)C(F)(F)C(F)(F)C(F)(F)C(F)(F)C(F)(F)C(F)(F)C(F)(F)F` the AC50 was 1.29 µM (active) and 252 nM (active). For `FC(F)(F)C(F)(F)C(F)(F)C(F)(F)C(F)(F)C(F)(F)CCS`, the outcome was “inactive”. With `O=P(O)(O)OCCC(F)(F)C(F)(F)C(F)(F)C(F)(F)C(F)(F)C(F)(F)F` the outcome was “inactive”. With `O=C(O)C(F)(OC(F)(F)C(F)(OC(F)(F)C(F)(F)C(F)(F)F)C(F)(F)F)C(F)(F)F` (stereo not given) the outcome was “inactive”.
